Data on 9 compounds can be found in PubChem BioAssay (NCATS).

Values joined by “and” are separate entries in the source; they are usually repeats but may differ in a detail not shown here. Identical values can stand only once. Records with an inconclusive call do not appear. Where a structure was tested more than once in an assay, its records may differ in their call. Active and inactive are the calls of the source. Unless noted, calls come from the whole dose curve. Bounds are passed on as bounds.

Test [1] in a line: Cell Viability - BJ (AID 421).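 Note: potency is the fitted concentration of half-maximal effect; cells exposed to compound for 40 hours at 37 °C before readout.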 The settings on record: BJ fibroblast viability, qHTS. An outline of the steps: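 Cytotoxicity in human BJ foreskin fibroblasts is scored as loss of cellular ATP after a 40-hour exposure, measured by luciferase luminescence. Controls are DMSO and 100 uM tamoxifen.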
(In general: In qHTS, concentration-response curves come from the screen itself.)

Test [2] has as its target Mitogen-activated protein kinase 10 (Mus musculus) (UniProt Q61831). Briefly: JNK3 AlphaScreen Assay (AID 530; active = well fitted curve in either direction with a large enough effect, not every such curve was filed as active;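 note: kinase came from lysate of stimulated human HepG2 cells; signal reports phosphorylation of biotinylated GST-cJun 1-79 at Ser73 with 10 µM ATP; % is set by controls: 0 for no effect and ±100 for the full control effect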). Conditions: JNK3 lysate, c-Jun phosphorylation; series mostly up to 57.1 µM. The gist of the method: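 Room-temperature AlphaScreen kinase assay; pre-activated HepG2 lysate as JNK3 source, biotin-GST-cJun(1-79) substrate, 10 uM ATP, compound 15 min preincubation.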
On the technique in general: Bead proximity is the source of the signal in Alpha formats.

Test [3] deals with Cytochrome P450 3A4 (Homo sapiens) (UniProt P08684). Briefly: qHTS Assay for Inhibitors and Substrates of Cytochrome P450 3A4 (AID 884; active = well fitted curve in the direction sought with a large enough effect; an effect the other way counts as inactive or inconclusive; note: nearly all actives have a fitted effect of over 50% in size; note: potency is the fitted concentration of half-maximal effect). Conditions: recombinant CYP3A4, Luciferin-PPXE luminescence; series mostly up to 57.1 µM. The gist of the method: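 20 nM human CYP3A4 with 25 uM Luciferin-PPXE (at KM) in 200 mM KPO4, preincubated 10 min with compound; NADPH regeneration started a 60 min RT reaction. Luciferin detected by luminescence, normalized to 57 uM ketoconazole as full inhibition.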
Sequence of Cytochrome P450 3A4 (Homo sapiens) (P08684 whole entry, looked up): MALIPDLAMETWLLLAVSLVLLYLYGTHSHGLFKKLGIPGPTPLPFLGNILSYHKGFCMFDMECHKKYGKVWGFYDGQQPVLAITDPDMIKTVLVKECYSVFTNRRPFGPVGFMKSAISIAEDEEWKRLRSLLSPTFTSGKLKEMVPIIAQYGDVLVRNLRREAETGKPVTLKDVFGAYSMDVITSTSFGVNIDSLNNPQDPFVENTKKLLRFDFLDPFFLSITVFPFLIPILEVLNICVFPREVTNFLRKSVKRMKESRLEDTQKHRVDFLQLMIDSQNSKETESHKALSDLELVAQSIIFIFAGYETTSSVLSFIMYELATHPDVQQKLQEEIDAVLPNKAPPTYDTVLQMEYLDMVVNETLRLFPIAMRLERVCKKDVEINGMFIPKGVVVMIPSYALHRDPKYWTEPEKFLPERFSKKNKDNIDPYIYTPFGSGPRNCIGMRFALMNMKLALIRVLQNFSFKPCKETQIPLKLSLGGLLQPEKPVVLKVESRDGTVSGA

Test [4] can be described thus: MultiTox-Fluor Cytotoxicity Assay - LYMP1-001 - Live Cells (AID 947; active = well fitted curve in the direction sought with a large enough effect; an effect the other way counts as inactive or inconclusive;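 note: 0% = DMSO only and full inhibition = tetraoctylammonium bromide control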). Conditions: LYMP1-001 lymphoblastoid cells, live-cell protease fluorescence viability; series mostly up to 92.2 µM.
In test [5] the target is Estrogen receptor (Homo sapiens) (UniProt P03372). Briefly: qHTS assay for small molecule antagonists of estrogen receptor alpha signaling (AID 588513; active = well fitted curve in the direction sought with a large enough effect in the signal ratio, with a control signal flat, not every such curve was filed as active; the % refers to the signal ratio; note: % is set by controls: 0 for no effect and ±100 for the full control effect). The settings on record: ER-alpha-UAS-bla HEK293, beta-lactamase ratio, antagonist mode; series mostly up to 76.9 µM. The gist of the method:
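Beta-lactamase reporter, antagonist mode, HEK 293 GripTite cells; 0.5nM E2 stimulus, 18 h, 37 C; CCF4 dye 2 h RT; fluorescence. IC50 and efficacy from Hill fits, normalized to E2 and DMSO.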

Test [6] deals with Bile acid receptor (Homo sapiens) (UniProt Q96RI1). Briefly: qHTS assay for small molecule antagonists of farnesoid X receptor signaling (AID 588526). Note: % is set by controls: 0 for no effect and ±100 for the full control effect. Conditions: HEK293T FXR-UAS-bla, beta-lactamase ratio, antagonist mode; series mostly up to 76.7 µM. An outline of the steps: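 Beta-lactamase reporter antagonist mode: HEK293T FXR-UAS-bla cells, titrated compound, CDCA stimulation, 16 h 37 C, CCF4 dye 2 h RT. Data normalized to CDCA 50 uM and DMSO; Hill-fit IC50.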
Sequence of Bile acid receptor (Homo sapiens) (Q96RI1 whole entry, looked up): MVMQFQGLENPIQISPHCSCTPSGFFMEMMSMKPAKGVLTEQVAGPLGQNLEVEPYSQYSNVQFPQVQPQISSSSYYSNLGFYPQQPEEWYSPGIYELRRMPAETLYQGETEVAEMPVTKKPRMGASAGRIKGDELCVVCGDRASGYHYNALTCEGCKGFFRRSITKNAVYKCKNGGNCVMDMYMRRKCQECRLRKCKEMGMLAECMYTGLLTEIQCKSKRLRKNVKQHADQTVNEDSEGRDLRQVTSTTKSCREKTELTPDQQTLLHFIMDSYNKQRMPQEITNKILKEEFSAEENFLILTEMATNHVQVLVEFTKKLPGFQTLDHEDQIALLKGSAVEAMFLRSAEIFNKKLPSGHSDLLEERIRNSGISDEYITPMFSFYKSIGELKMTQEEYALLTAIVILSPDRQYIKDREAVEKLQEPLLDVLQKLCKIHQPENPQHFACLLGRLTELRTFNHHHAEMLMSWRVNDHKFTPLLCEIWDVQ

Test [7] in a line: qHTS assay for small molecule antagonists of peroxisome proliferator-activated receptor delta signaling (AID 588535; active = well fitted inhibition curve with a large enough effect in the signal ratio, with a control signal flat, not every such curve was filed as active; the % refers to the signal ratio;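 for max response: cells co-treated with a PPAR-delta agonist as stimulator during compound exposure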). Conditions: HEK293T PPARd-UAS-bla, beta-lactamase FRET ratio, 18 h; 460 nm channel. The gist of the method:
(§1)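 Cell-based beta-lactamase assay in antagonist mode: 4000 HEK293T PPAR-delta-UAS-bla cells per well, 5 hr preincubation then 18 hr compound incubation at 37 C. IC50 obtained by Hill equation fitting.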

The target in test [8] is Peroxisome proliferator-activated receptor delta (Homo sapiens) (UniProt Q03181). The description is as above. Conditions: HEK293T PPARd-UAS-bla, beta-lactamase FRET ratio, 18 h; series mostly up to 76.7 µM. The gist of the method:
as §1

Test [9] in a line: qHTS assay for small molecule agonists of the antioxidant response element (ARE) signaling pathway (AID 651741; active = well fitted activation curve with a large enough effect in the signal ratio; the % refers to the signal ratio; note: potency is the fitted concentration of half-maximal effect; for activation: % of control where 0% means no effect). Conditions: HepG2 ARE-bla reporter, beta-lactamase FRET ratio, 16 h; series mostly up to 96 µM. An outline of the steps: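 Seeding 2,000 ARE-bla HepG2 cells per well preceded a 5 h incubation at 37 C/5% CO2 and a 16 h compound exposure at 37 C. Beta-lactamase reporter activity was then quantified by fluorescence after 2 h with LiveBLAzer B/G FRET substrate.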

Test [10] can be described thus: qHTS assay for small molecule disruptors of the mitochondrial membrane potential - 1 hr assay (AID 651754). Note: nearly all actives have a fitted effect of over 35% in size. Note: potency is the fitted concentration of half-maximal effect. The settings on record: series mostly up to 92.2 µM. An outline of the steps:
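HepG2 cells, attached overnight at 37C, were exposed to compound or DMSO vehicle for 1 hr at 37C, 5% CO2, then stained with Mito-MPS dye for 30 min. Red aggregate versus green monomer fluorescence reports membrane potential.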

The target of test [11] is Tumor necrosis factor (Homo sapiens) (UniProt P01375). Briefly: qHTS assay to identify small molecules that stimulate Tumor Necrosis Factor-alpha (TNF-alpha) secretion (AID 651757; active = well fitted curve in the direction sought with a large enough effect in the signal ratio; the % refers to the signal ratio; note: 0% is about no effect). Conditions: Human cells, HTRF 665/615 ratio; series mostly up to 92.2 µM. The gist of the method: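 THP-1 cells were exposed to compounds for 17 hrs at 37 C, after which secreted TNF-alpha was measured by homogeneous HTRF (TR-FRET) using cryptate- and XL665-labeled anti-TNF-alpha antibodies, read after 3 hr at room temperature.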
Sequence of Tumor necrosis factor (Homo sapiens) (P01375 whole entry, looked up): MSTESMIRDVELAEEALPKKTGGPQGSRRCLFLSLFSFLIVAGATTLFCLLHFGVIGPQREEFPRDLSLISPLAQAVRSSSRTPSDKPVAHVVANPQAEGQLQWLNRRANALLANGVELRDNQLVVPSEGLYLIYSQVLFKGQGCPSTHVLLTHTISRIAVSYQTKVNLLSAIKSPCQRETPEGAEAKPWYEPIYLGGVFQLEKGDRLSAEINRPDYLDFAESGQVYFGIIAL

In test [12] the target is Nuclear receptor ROR-gamma (Homo sapiens) (UniProt P51449). Briefly: qHTS assay for small molecule antagonists of the retinoid-related orphan receptor gamma (ROR-gamma) signaling pathway (AID 651802; active = well fitted curve in the direction sought with a large enough effect; an effect the other way counts as inactive or inconclusive; note: % is set by controls: 0 for no effect and ±100 for the full control effect; nearly all actives have a fitted effect of over 60% in size). Conditions: ROR-gamma antagonist cell reporter assay; series mostly up to 92.2 µM. The gist of the method:
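CHO cells carrying TET-inducible ROR-gamma and an ROR response element–luciferase reporter were exposed to compound, then induced with doxycycline. After 16hr at 37C, luminescence was read; lower signal indicates antagonism.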

The nature of test [13]: qHTS assay for small molecule activators of the human pregnane X receptor (PXR) signaling pathway (AID 720659; call rule not given here; note: 0% is about no effect). The settings on record: DPX-2 HepG2 CYP3A4-luciferase, 24 h; series mostly up to 92.3 µM.
A short description of test [14]: Cell Viability - MRC5 (AID 434).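 Note: potency is the fitted concentration of half-maximal effect; cells exposed to compound for 40 hours at 37 °C; potency reflects cytotoxicity seen as loss of intracellular ATP.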 Conditions: MRC5 lung fibroblast viability, qHTS. The gist of the method: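 qHTS cytotoxicity in human lung fibroblast MRC5 cells; 40 hr treatment, 37 °C; cellular ATP by luciferase luminescence; DMSO = 0%, 100 uM tamoxifen = 100% inhibition; Hill-fit AC50.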
A short description of test [15]: Cellular Toxicity (caspase-3) N2a (AID 665; active = well fitted curve in the direction sought with a large enough effect; an effect the other way counts as inactive or inconclusive;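 note: compound exposure lasted 16 h at 37 °C before readout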). Conditions: N2a cells, luminescence, normalized: DMSO 0%, 10 µM staurosporine 100%; series mostly up to 92.2 µM. The gist of the method:
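Mouse N2a neuroblastoma cells (1500/well) were treated with compounds for 16 h at 37 °C, then caspase-3/7 activity was read by Caspase-Glo luminescence after 1 h at room temperature. Data were normalized to DMSO and 10 uM staurosporine; AC50 from Hill fits.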

The nature of test [16]: Cell Viability - LYMP1-002 - Assay at 24 hr (AID 993; active = well fitted curve in the direction sought with a large enough effect; an effect the other way counts as inactive or inconclusive; note: % is set by controls: 0 for no effect and ±100 for the full control effect). The settings on record: LYMP1-002 lymphoblastoid cells viability; series mostly up to 92.2 µM. An outline of the steps:
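Human lymphoblastoid LYMP1-002 cells, 2500/well in complete medium, were treated with compounds for 24 h at 37 C; intracellular ATP was read by CellTiter-Glo luminescence. AC50 values came from Hill-equation fits of qHTS concentration-response data.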

In test [17] the target is Estrogen receptor (Homo sapiens) (UniProt P03372). Briefly: qHTS assay for small molecule agonists of estrogen receptor alpha signaling (AID 588514).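 For activation: 0% = vehicle only and 100% = reference agonist.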 Note: nearly all actives have a fitted effect of over 70% in size. Note: potency is the fitted concentration of half-maximal effect. Conditions: ER-alpha-UAS-bla HEK293, beta-lactamase ratio, 18 h; series mostly up to 76.8 µM. An outline of the steps:
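ER-alpha-UAS-bla GripTite HEK 293 cells in medium with 2% charcoal/dextran-treated FBS were treated with compound titrations at 37 C for 18 hrs; beta-lactamase reporter read by CCF4 fluorescence after 2 hrs at RT.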

The nature of test [18]: qHTS assay for environmental chemicals that activate the Aryl hydrocarbon Receptor (AhR) signaling pathway (AID 651777; active = well fitted curve in the direction sought with a large enough effect; an effect the other way counts as inactive or inconclusive; note: potency is the fitted concentration of half-maximal effect; nearly all actives have a fitted effect of over 15% in size). Conditions: 1A2-DRE human hepatoma cells, luciferase, 24 h; activation: stronger effect = higher value. An outline of the steps: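 1A2-DRE human hepatoma reporter line; 1,200 cells/well; cmpd or DMSO 24 h, 37 C/5% CO2; One-Glo 30 min RT; luciferase lum.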
For test [19], the target named is Androgen receptor (Homo sapiens) (UniProt P10275). Description: qHTS assay for small molecule agonists of androgen receptor signaling (AID 588515; active = well fitted curve in the direction sought with a large enough effect in the signal ratio, with a control signal flat; the % refers to the signal ratio; note: % is set by controls: 0 for no effect and ±100 for the full control effect). Conditions: AR-UAS-bla HEK293, beta-lactamase ratio, agonist 16 h; stronger effect = higher value. An outline of the steps: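 EC50 and efficacy came from Hill fits of titrations (up to 92 uM) normalized to 30 nM R1881 as 100% and DMSO as 0%. Compound exposure was 16 h at 37 C on AR-UAS-bla HEK293 cells, with a 405/460/530 nm CCF4 fluorescence read.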
Sequence of Androgen receptor (Homo sapiens) (P10275 whole entry, looked up): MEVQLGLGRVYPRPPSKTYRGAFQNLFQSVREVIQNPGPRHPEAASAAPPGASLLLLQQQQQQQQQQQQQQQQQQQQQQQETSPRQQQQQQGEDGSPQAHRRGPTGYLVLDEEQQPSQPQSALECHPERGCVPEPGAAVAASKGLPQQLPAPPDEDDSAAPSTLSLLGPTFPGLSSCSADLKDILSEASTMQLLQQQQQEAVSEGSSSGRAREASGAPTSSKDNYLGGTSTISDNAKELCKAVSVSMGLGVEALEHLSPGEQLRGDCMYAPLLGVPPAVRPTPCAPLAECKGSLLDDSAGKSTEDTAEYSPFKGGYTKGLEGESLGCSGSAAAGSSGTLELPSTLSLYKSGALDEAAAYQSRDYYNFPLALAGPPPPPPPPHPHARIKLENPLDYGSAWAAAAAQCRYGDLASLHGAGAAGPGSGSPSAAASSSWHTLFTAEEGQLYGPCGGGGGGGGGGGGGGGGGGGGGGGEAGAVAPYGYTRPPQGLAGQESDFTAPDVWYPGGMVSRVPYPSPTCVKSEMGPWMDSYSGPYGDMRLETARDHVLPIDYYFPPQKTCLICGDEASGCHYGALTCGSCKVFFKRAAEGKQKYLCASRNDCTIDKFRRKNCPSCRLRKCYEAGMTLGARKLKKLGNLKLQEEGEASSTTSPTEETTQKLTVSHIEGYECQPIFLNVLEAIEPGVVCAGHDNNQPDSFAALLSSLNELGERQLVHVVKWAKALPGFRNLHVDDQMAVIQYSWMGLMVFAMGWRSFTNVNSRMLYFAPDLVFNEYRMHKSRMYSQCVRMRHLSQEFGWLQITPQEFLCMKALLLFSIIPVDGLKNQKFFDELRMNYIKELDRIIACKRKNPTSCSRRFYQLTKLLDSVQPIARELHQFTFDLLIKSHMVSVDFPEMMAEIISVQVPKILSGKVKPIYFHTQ

Test [20] has the same target. Briefly: qHTS assay for small molecule antagonists of androgen receptor signaling (AID 588516; active = well fitted curve in the direction sought with a large enough effect in the signal ratio, with a control signal flat, not every such curve was filed as active; the % refers to the signal ratio; note: % is set by controls: 0 for no effect and ±100 for the full control effect). The settings on record: AR-UAS-bla HEK293, beta-lactamase ratio, antagonist mode, 16 h; series mostly up to 76.8 µM. An outline of the steps:
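HEK293 AR-UAS-bla cells, 10% dialyzed FBS medium; cpd titration + R1881 10 nM final, 16 h 37 C; CCF4 2 h RT; FRET ratio; IC50/efficacy via Hill fit.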

Sequence of Nuclear receptor ROR-gamma (Homo sapiens) (P51449 whole entry, looked up): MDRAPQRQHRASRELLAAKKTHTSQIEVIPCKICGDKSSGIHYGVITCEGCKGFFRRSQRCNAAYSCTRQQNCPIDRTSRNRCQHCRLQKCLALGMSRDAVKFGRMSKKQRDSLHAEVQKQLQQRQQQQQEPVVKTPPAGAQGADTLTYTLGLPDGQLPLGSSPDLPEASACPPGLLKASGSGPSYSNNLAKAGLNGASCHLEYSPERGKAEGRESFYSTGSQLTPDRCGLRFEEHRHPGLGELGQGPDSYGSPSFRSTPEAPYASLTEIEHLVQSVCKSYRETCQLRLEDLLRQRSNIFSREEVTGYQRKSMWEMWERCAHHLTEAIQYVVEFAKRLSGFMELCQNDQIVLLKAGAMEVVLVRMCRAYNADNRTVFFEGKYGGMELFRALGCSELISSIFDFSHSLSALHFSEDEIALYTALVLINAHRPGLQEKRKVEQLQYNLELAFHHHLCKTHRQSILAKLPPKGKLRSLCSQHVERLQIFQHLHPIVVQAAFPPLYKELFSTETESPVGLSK
Sequence of Peroxisome proliferator-activated receptor delta (Homo sapiens) (Q03181 whole entry, looked up): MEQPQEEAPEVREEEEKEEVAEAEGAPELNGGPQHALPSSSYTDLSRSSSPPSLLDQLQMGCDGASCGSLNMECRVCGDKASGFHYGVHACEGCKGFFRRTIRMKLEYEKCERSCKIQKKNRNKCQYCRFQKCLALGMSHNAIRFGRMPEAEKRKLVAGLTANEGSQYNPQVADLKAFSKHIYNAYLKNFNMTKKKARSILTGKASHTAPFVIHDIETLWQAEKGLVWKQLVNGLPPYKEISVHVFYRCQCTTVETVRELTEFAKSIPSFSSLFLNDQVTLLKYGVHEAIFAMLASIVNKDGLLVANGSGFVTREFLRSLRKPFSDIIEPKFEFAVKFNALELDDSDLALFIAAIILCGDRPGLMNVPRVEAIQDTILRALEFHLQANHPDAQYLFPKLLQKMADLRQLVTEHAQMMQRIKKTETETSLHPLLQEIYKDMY
Sequence of Estrogen receptor (Homo sapiens) (P03372 whole entry, looked up): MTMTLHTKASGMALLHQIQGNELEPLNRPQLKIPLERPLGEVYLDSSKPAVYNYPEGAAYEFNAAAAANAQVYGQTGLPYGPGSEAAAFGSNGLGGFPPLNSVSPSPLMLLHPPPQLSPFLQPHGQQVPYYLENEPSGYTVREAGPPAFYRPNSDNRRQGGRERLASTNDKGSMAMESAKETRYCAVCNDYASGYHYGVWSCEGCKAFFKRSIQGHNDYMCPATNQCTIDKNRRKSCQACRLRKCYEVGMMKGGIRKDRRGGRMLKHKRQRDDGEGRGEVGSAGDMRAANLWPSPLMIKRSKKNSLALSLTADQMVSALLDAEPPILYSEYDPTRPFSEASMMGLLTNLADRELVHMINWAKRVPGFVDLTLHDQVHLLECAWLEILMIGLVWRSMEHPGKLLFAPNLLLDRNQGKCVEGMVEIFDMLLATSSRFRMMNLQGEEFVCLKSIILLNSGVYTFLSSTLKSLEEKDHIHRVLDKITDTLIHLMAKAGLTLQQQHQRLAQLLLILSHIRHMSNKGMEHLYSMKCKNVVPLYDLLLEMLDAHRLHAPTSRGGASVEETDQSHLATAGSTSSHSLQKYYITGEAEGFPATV

Consider `COC(=O)c1ccc(C)cc1`, for which, in [1], the Potency was > 92 µM (inactive). Further, the Potency entry in test [2], in test [3], in test [4], in test [5], in test [8] and in test [9] was “inactive” throughout. Also, the Potency result in [10] and in test [12] was “inactive” in each case. For the same compound, the outcome in test [6], in test [11] and in test [13] was inactive. Moreover, in test [7], the max response was -3.36% and -19.7%.
As for `O=C1c2ccccc2C(=O)C1c1ccc2ccccc2n1`, the Potency in [14] is 30.1 µM (active); in [3], 2.51 µM (active); in test [17] it was 1 µM (active); in [9], 1.37 µM (active) and 1.5 µM (active); in test [10], 944 nM (active); in test [18], 39.8 µM (active) and 7.08 µM (active). Also, in [15], the outcome was inactive. Further, the Potency entry in test [4], in test [16] and in test [5] was “inactive” each time.
Consider `CC1=CC(C)(C)Nc2ccccc21`, for which the Potency in [1] is > 92 µM (inactive); in test [3], 10 µM (active) and inactive. Besides, the Potency result in [2], in test [4], in test [5], in test [17], in [8] and in test [10] was “inactive” throughout. Besides, the Potency result in [12] is “inactive”. Also, in [7], the max response was 34.8% and 1.74%. The outcome in [11] was inactive.
Turning to `CCCN(CCC)C(=O)SCC`, the Potency in test [1] and in [14] was > 92 µM (inactive) each time. For the same compound, the Potency entry in test [2], in [3], in [4], in [5], in test [17] and in [9] was “inactive” each time. The Potency entry in test [12] was “inactive”. Also, the result in test [15], in test [20], in test [11] and in test [13] was inactive. For the same compound, the activation in test [19] is 12.4% (inactive) and -3.98% (inactive).
For `CN1CC[C@H](CN2c3ccccc3Sc3ccccc32)C1`, the activity change, negative = inhibition in test [2] is 0.762% [at 11.4 µM] (inactive).
Take `COCC(=O)O`: the Potency in test [1] and in [14] was > 92 µM (inactive) in each case. Besides, the compound was called inactive in [15] and in [11]. For the same compound, the Potency entry in [3], in [4], in test [16], in [5], in test [17] and in [8] was “inactive” in each case. In addition, the Potency entry in [9], in test [10] and in test [12] was “inactive” each time. The max response in test [7] is 5.18% and 13.7%.
For `CCO[Si](CCCN)(OCC)OCC`, the Potency in test [1] is > 92 µM (inactive). In addition, the Potency entry in test [2], in test [3], in test [4], in [5], in [17] and in test [8] was “inactive” throughout. Besides, the Potency entry in [9], in test [10] and in [12] was “inactive” in each case. In addition, the result in test [6], in test [11] and in test [13] was inactive. Further, the max response in test [7] was 6.45% and -7.95%.
`Cc1cccc(O)c1`: the Potency result in test [17] and in [8] was “inactive” each time. For the same compound, the max response in test [7] is -22.1% and -37.2%.
For the compound `CCC(C)c1ccccc1O` (stereo unspecified), the Potency in test [1] and in test [14] was > 92 µM (inactive) each time. Besides, the Potency result in test [2], in test [3], in test [4], in test [8], in [10] and in [12] was “inactive” each time. Also, the max response in [7] is -8.1% and -17.6%. The outcome in test [11] and in [13] was inactive.
